This note sets out measurements from PubChem BioAssay.

Active and inactive are the calls of the source.

Experiment [1] deals with Plasmodium falciparum Sir2 (PF13_0152, Sir2A). Nature of the experiment: Plasmodium falciparum Sir2A binding compounds – biochemical, small-molecule microarray, 635 nm fluorescence, primary screen (AID 1098).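 Note: score merges spot fluorescence intensity with its signal-to-noise ratio.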 Conditions: fluorescence 635 nm, higher = more signal.
The nature of experiment [2]: probe aDKK1 binding to arrayed compounds – biochemical, biotinylated probe, 635/667 nm fluorescence, primary screen (AID 1099).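 Note: score merges 667nm spot fluorescence with signal to noise across triplicate slides; reference of the scale not given here.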 The following applies: small-molecule microarray, higher = more signal.
The nature of experiment [3]: probe aCHRDL2 binding to arrayed compounds – biochemical, biotinylated probe, 635/667 nm fluorescence, primary screen (AID 1100). Conditions: small-molecule microarray, higher = more signal.
Experiment [4] can be described thus: change in splice reporter luminescence, either direction, cell-based, HEK293, spliceosome inhibition project, primary screen (AID 1101).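 Note: HEK293 cells carrying a splicing-competent luciferase reporter gene; test concentration not given here.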 Conditions: HEK293 splicing luciferase reporter, 24 h, higher = more signal, called active from +8 up or from −8 down.
Experiment [5] has as its target Fibroblast growth factor 10 (Homo sapiens) (UniProt O15520). Nature of the experiment: compounds binding fibroblast growth factor 10 – biochemical, small-molecule microarray, 635 nm fluorescence, primary screen (AID 1102). Conditions: FGF10 binding, fluorescence 635 nm, higher = more signal.
Experiment [6] deals with glycogen synthase kinase-3 (GSK3A per assay name; protocol says GSK3B). As to the kind of experiment: compounds binding glycogen synthase kinase-3 – biochemical, small-molecule microarray, 635 nm fluorescence, GSK3A, primary screen (AID 1103). Note: the record names both GSK3A and GSK3B. The following applies: fluorescence 635 nm, higher = more signal.
Experiment [7] concerns the target Epidermal growth factor receptor (Homo sapiens) (UniProt P00533). Nature of the experiment: compounds binding epidermal growth factor receptor – biochemical, small-molecule microarray, 635 nm fluorescence, primary screen (AID 1104).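 Note: score merges 667 nm emission intensity with spot signal to noise over triplicate slides.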 The following applies: EGFR binding, higher = more signal.
For experiment [8], the target named is Follistatin-related protein 3 (Homo sapiens) (UniProt O95633). As to the kind of experiment: compounds binding follistatin-related protein 3 – biochemical, small-molecule microarray, 635 nm fluorescence, primary screen (AID 1105).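 Note: score merges emission near 667 nm and signal to noise per printed spot across three slides.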 Conditions: FSTL3 binding, higher = more signal.
Follistatin-related protein 3 (Homo sapiens), sequence (O95633 whole entry, looked up): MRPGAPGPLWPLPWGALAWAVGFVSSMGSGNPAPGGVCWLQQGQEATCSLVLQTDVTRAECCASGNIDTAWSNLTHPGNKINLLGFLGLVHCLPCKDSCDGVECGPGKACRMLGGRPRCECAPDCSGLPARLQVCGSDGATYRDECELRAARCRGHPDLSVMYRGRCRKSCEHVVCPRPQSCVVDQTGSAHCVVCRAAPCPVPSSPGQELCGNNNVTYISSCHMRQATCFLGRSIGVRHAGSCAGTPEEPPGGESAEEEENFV
For experiment [9], the target named is Dickkopf-related protein 1 (Homo sapiens) (UniProt O94907). As to the kind of experiment: small molecules binding DKK1 protein – biochemical, small-molecule microarray, 635 nm fluorescence scan, primary screen (AID 1106).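 Note: score merges emission near 667 nm with signal to noise over three replicate slides.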 The following applies: higher = more signal.
Dickkopf-related protein 1 (Homo sapiens), sequence (O94907 whole entry, looked up): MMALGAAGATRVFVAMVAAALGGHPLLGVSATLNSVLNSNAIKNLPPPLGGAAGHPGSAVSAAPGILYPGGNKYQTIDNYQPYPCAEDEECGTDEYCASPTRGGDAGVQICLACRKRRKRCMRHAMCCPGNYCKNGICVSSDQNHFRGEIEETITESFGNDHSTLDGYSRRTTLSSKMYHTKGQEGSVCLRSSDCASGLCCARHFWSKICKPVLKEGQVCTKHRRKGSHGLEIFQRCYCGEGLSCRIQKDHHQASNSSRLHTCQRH
In experiment [10] the test system is Inhibin beta A chain (activin A). Nature of the experiment: small molecules binding activin A – biochemical, small-molecule microarray, 635 nm fluorescence scan, primary screen (AID 1107).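 Note: mouse activin A protein probed at 4.33 µg/mL on printed slides; score merges bound-protein fluorescence near 667 nm with spot signal-to-noise.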 The following applies: INHBA, higher = more signal.

Fibroblast growth factor 10 (Homo sapiens), sequence (O15520 whole entry, looked up): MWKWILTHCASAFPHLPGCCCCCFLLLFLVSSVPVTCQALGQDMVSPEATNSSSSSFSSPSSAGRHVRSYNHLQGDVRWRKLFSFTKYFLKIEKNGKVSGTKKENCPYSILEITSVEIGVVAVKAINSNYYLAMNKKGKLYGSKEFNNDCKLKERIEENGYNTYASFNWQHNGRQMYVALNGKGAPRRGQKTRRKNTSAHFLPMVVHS
Epidermal growth factor receptor (Homo sapiens), sequence (P00533 whole entry, looked up): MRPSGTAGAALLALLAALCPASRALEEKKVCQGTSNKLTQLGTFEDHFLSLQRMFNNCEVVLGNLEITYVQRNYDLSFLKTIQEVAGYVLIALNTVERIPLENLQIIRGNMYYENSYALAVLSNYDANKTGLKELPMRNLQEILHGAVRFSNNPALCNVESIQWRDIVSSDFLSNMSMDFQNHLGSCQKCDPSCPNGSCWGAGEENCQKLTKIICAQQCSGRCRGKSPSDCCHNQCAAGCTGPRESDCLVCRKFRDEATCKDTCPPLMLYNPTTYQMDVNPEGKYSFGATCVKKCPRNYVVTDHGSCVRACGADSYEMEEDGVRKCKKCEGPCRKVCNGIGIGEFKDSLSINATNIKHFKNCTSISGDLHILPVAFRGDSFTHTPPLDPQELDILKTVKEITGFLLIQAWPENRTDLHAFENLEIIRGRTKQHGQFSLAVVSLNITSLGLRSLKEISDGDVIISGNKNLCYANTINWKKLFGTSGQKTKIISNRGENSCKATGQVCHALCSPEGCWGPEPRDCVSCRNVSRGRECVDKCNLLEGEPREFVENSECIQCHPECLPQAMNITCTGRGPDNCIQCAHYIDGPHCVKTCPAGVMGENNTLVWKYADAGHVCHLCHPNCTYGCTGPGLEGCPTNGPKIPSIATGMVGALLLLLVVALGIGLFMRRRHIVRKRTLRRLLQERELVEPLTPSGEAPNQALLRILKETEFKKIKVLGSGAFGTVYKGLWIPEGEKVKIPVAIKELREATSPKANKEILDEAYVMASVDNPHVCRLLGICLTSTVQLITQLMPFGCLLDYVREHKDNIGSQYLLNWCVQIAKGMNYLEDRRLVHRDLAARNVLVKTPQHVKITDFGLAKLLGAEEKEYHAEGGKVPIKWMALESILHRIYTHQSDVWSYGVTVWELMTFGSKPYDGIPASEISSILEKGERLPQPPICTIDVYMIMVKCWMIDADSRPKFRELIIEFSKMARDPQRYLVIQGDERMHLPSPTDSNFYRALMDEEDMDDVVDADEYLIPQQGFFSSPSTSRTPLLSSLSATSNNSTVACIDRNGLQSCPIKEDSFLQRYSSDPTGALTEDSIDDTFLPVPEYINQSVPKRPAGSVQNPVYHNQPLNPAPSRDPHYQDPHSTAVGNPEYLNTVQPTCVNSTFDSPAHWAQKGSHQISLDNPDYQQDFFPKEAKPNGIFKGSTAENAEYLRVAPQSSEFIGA

For the compound `COc1ccc(O[C@H]2C=C[C@@H](c3ccccc3)O[C@@H]2CON=C(C)CCC(=O)OC[C@H]2O[C@H](c3ccccc3)C=C[C@@H]2Oc2ccc(OC)cc2)cc1`, the composite z-score was 0.0844 in experiment [1]; -0.252 in [2]; 0.2 in experiment [3]; -1.19 in experiment [5]; -1.59 in [6]; -1.63 in experiment [7]. Further, the composite z-score in experiment [8] is -1.25; in experiment [9] it was -0.591; in experiment [10], 0.95. Also, in [4], the z-score is 0.114 (inactive).

For `COC(=O)[C@@H]1CC[C@H](C)[C@@H](c2ccc(C)cc2)N1C(=O)c1ccc(C=NOC[C@@H](C)[C@H](OCc2ccccc2)C(C)C)cc1`, the composite z-score is 0.854 in experiment [1]; 0.0975 in experiment [2]; -0.233 in experiment [3]; 0.532 in experiment [5]; 1.16 in [6]; 0.814 in [7]. For the same compound, the composite z-score in experiment [8] is 0.804; in experiment [9] it was 0.414; in experiment [10] it was -0.182. The z-score in [4] was -1.12 (inactive).

As for `C[C@@H](c1ccccc1)N1C(=O)[C@H]2[C@H]3[C@H](O)[C@H](O)CC(=NO[C@@H]4O[C@H](CO)[C@@H](O)[C@H](O)[C@H]4O)[C@@H]3CC[C@H]2C1=O`, the composite z-score in [1] was 0.256; in experiment [2], -0.193; in experiment [3], -0.62; in experiment [5] it was 0.305; in experiment [6] it was 0.495; in experiment [7], 0.586. Besides, the composite z-score in [8] came out at 0.579; in experiment [9] it was 0.393; in experiment [10], 0.0868. Besides, in experiment [4], the z-score was 0.119 (inactive).

With `O=C(NN=C1C[C@@H](O)[C@@H](O)[C@@H]2[C@@H]3C(=O)N(C4CCCCC4)C(=O)[C@@H]3CC[C@H]12)OCc1ccccc1`, the composite z-score in experiment [1] was 0.0222; in [2] it was 0.691; in [3] it was 1.07; in experiment [5], 0.836; in experiment [6], 0.0816; in [7], 0.554. In addition, the composite z-score was -0.483 in [8], -0.504 in [9] and -0.0726 in experiment [10]. Further, the z-score in experiment [4] was -0.177 (inactive).

For the compound `O=C1CCCC=C1C(CCc1ccccc1)OC(=O)c1ccc(Br)cc1` (stereo not given), the composite z-score in experiment [1] is -0.258; in experiment [2], -0.0892; in [3] it was -0.442; in experiment [5] it was 0.146; in experiment [6] it was -0.61; in [7], 0.362. For the same compound, the composite z-score in experiment [8] worked out at 0.283; in experiment [9], 0.422; in experiment [10], 0.608. The z-score in experiment [4] is -0.173 (inactive).

`CCOC(=O)[C@H](CC(C)C)NC(=O)CCC1CC(OC(=O)NCCc2ccc(F)cc2)CC2(CCCC(COC(=O)NCCC(C)C)O2)O1` (stereo not given in full): the composite z-score in experiment [1] is 0.264; in experiment [2] it was -0.149; in experiment [3], -0.424; in experiment [5], 0.18; in experiment [6], -0.0508; in [7], 0.0889. For the same compound, the composite z-score in experiment [8] is 0.27; in [9], 0.324; in [10], 0.175. In experiment [4], the z-score was -0.695 (inactive).

On to `CCCNC(=O)OC[C@H]1O[C@H](CCON=C(C)CCN2CCc3nc(CC)c(CC)cc3C2)C=C[C@@H]1Oc1ccc(OC)cc1`, for which the composite z-score in experiment [1] was 0.865; in [2] it was -0.231; in experiment [3], -0.163; in experiment [5], -0.423; in experiment [6], -0.687; in [7], 0.159. Moreover, the composite z-score in experiment [8] worked out at 0.125; in [9], 0.192; in experiment [10] it was 0.886. Besides, the z-score in experiment [4] is -1.02 (inactive).

As for `CC(C)CCN1CCc2nc(COc3ccccc3)c3c(c2C1)CO[C@@H](C)C3`, the composite z-score in experiment [1] was 0.605; in experiment [2] it was 0.179; in [3], 0.844; in experiment [5], -0.185; in experiment [6] it was -0.113; in experiment [7], -0.0715. Moreover, the composite z-score is -0.204 in [8], -0.471 in [9] and 0.71 in [10]. Also, the z-score in [4] was 0.893 (inactive).

Turning to `CC(=O)Nc1ccc([C@@H]2N[C@H](C(=O)O)CC[C@H]2C)cc1`, the composite z-score in experiment [1] is 0.136; in experiment [2] it was -0.108; in experiment [3], -0.401; in [5], 0.32; in experiment [6], 0.461; in experiment [7], 0.546. In addition, the composite z-score in experiment [8] stood at 0.409; in experiment [9], 0.444; in experiment [10], 0.133. The z-score in experiment [4] was 0.303 (inactive).

In the case of `CON=C[C@@H](NS(=O)(=O)c1ccc(C)cc1)[C@H](C)C=CCC(=O)OC`, the composite z-score is 0.571 in experiment [1]; -0.26 in [2]; -0.447 in experiment [3]; 0.0529 in [5]; -0.435 in experiment [6]; 0.314 in experiment [7]. The figures for the composite z-score in [8], in experiment [9] and in experiment [10] were 0.224, 0.611 and 1.33, respectively. Further, the z-score in [4] was -0.114 (inactive).

For `CC(C)CON=C1C[C@@H](O)[C@@H](O)[C@@H]2[C@@H]3C(=O)N(c4cccc(Oc5ccccc5)c4)C(=O)[C@@H]3CC[C@@H]12`, the composite z-score in [1] is 1.13; in experiment [2], -0.277; in experiment [3], -0.446; in experiment [5], 0.746; in experiment [6], 0.789; in experiment [7], 0.368. The figures for the composite z-score in experiment [8], in experiment [9] and in experiment [10] were 0.348, 0.195 and -0.163, respectively. Besides, the z-score in experiment [4] was -1.24 (inactive).

`CCN1C(=O)[C@H]2[C@H]3[C@H](O)[C@H](O)CC(=NO[C@@H](C)c4cn([C@H](CO)Cc5ccccc5)nn4)[C@@H]3CC[C@H]2C1=O`: the composite z-score was 0.774 in experiment [1]; 0.262 in experiment [2]; -0.426 in experiment [3]; 0.792 in experiment [5]; 0.92 in experiment [6]; 0.182 in experiment [7]. Moreover, the composite z-score in experiment [8] is 1.14; in experiment [9], 0.692; in experiment [10] it was -1.1. In [4], the z-score is 0.358 (inactive).

For `COC(=O)[C@@H]1CC[C@@H](C)[C@H](c2ccc(Br)cc2)N1`, the composite z-score in experiment [1] is 0.644; in experiment [2] it was -0.013; in experiment [3] it was -0.0951; in experiment [5], -0.0342; in experiment [6], -0.0839; in experiment [7], 0.185. Also, the values for the composite z-score in experiment [8], in experiment [9] and in experiment [10] were -0.155, 0.133 and 0.987, respectively. Besides, the z-score in experiment [4] is -0.203 (inactive).

As for `COc1ccc(COC(=O)NN=C2C[C@@H](O)[C@@H](O)[C@@H]3[C@@H]4C(=O)N(c5ccc(F)cc5F)C(=O)[C@@H]4CC[C@H]23)cc1`, the composite z-score in experiment [1] was 0.299; in experiment [2] it was 0.939; in [3], 1.22; in [5], 0.0785; in [6] it was -0.258; in experiment [7], -1.2. In addition, the composite z-score in experiment [8] was -0.496; in experiment [9], -1.13; in experiment [10], -0.009. In addition, the z-score in experiment [4] was -0.531 (inactive).

In the case of `CCN1C(=O)[C@@H]2[C@H]3C(=CC[C@@H]2C1=O)C1(OCCCO1)[C@H]1O[C@H]1[C@H]3O`, the composite z-score was 0.416 in [1]; 0.195 in experiment [2]; -0.0468 in experiment [3]; 1.39 in experiment [5]; 1.34 in experiment [6]; 0.286 in experiment [7]. In addition, the composite z-score was 1.22 in experiment [8], 0.739 in [9] and -0.0212 in experiment [10]. For the same compound, the z-score in [4] was -9.75 (active).

`COc1ccc(O[C@H]2C=C[C@@H](c3ccccc3)O[C@@H]2CON=C2[C@H]3CCn4c(=O)n(-c5ccccc5)c(=O)n4[C@H]3[C@H](O)[C@@H]3O[C@H]23)cc1`: the composite z-score in experiment [1] was 0.393; in [2], 0.214; in experiment [3], -0.224; in experiment [5] it was 0.464; in experiment [6] it was 0.417; in [7], 0.318. Also, the figures for the composite z-score in experiment [8], in experiment [9] and in experiment [10] were 0.584, 0.288 and 0.338, respectively. In addition, in [4], the z-score was 1.09 (inactive).
